Laboratory results from PubChem BioAssay (NCI).
The panel holds about 83,000 compounds, 20% with a hit somewhere; the sample as a whole holds those more often.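 Percent growth is the endpoint: 0 to 100 indicates growth inhibition (40 means 60% inhibition), 0 means no net growth, and negative values indicate cell death.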 A number with no mark means an inactive call. Activity calls are given as the source filed them. The calls were made as follows: active = growth percent below 10; inactive = the rest.

Experiments:
Experiment in all cases: NCI-60 one-dose screen, 48 h (100 = growth as untreated, 0 = no growth, -100 = all killed)
NCI-H460 lung = settings: 10 µM unless noted
786-0 renal = settings: 10 µM unless noted
DU-145 prostate = settings: 10 µM unless noted
SF-268 CNS = settings: 10 µM unless noted
SF-539 CNS = settings: 10 µM unless noted
M14 melanoma = settings: 10 µM unless noted
HCT-15 colon = settings: 10 µM
SNB-75 CNS = settings: 10 µM unless noted
PC-3 prostate = settings: 10 µM unless noted
UACC-62 melanoma = settings: 10 µM unless noted
SK-MEL-28 melanoma = settings: 10 µM unless noted
SN12C renal = settings: 10 µM unless noted
TK-10 renal = settings: 10 µM unless noted
HL-60(TB) leukemia = settings: 10 µM unless noted
OVCAR-8 ovarian = settings: 10 µM unless noted
NCI/ADR-RES ovarian = settings: 10 µM unless noted
SW-620 colon = settings: 10 µM unless noted
MCF7 breast = settings: 10 µM unless noted
HCT-116 colon = settings: 10 µM unless noted
KM12 colon = settings: 10 µM unless noted

Row | SMILES | growth (NCI-H460 lung) | growth (786-0 renal) [%] | growth (DU-145 prostate) | growth (SF-268 CNS) [%] | growth (SF-539 CNS) | growth (M14 melanoma) | growth (HCT-15 colon) [%] | growth (SNB-75 CNS) | growth (PC-3 prostate) | growth (UACC-62 melanoma) [%] | growth (SK-MEL-28 melanoma) [%] | growth (SN12C renal) | growth (TK-10 renal) [%] | growth (HL-60(TB) leukemia) | growth (OVCAR-8 ovarian) | growth (NCI/ADR-RES ovarian) [%] | growth (SW-620 colon) [%] | growth (MCF7 breast) [%] | growth (HCT-116 colon) | growth (KM12 colon)
1 | CC1(C)N=C(N)N=C(N)N1c1ccc(OCCCCNC(=O)Nc2cccc(S(=O)(=O)F)c2)c(Cl)c1 | 14.2% | 35.8 | 37.1% | 44.4 | 40.1% | 40.4% | 90.3 | 74.8% | 5.73% (active) | 22.8 | 60.3 | 7.54% (active) | 62 | 29.4% | 29.2% | 110 | 27.1 | 15 | 16.4% | 41.7%
2 | Fc1ccc(C2=NN(c3ccccc3)C(c3sc(N(CCCl)CCCl)nc3Cl)C2)cc1 (centres undefined) | 90.7% | 92.2 | 109% | 86.5 | 101% | 92.2% | 94.3 | 68.7% | 68.2% | 59.8 | 111 | 86.9% | 117 | 103% | 87.5% | 92.3 | 84.4 | 72.2 | 68.2% | 81.1%
3 | CC(C)(C)NCC(O)c1ccccc1Cl (centres undefined) | 6.76% (active) | 20.9 | -27.8% (active) | 26.6 | 7.78% (active) | -12.8% (active) | 58.9 | -24.4% (active) | 18% | 24 | 48.2 | 24.1% | 17.3 | 1.68% (active) | 9.87% (active) | 85.6 | 22 | – | 7.48% (active) | 3.52% (active)
